Source: PubChem BioAssay

experiment: MM1S cell viability effects, profiling panel, calcein-AM fluorescence, 48 h, basal (AID 1165); settings: higher = more signal;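 further: viability of MM1S multiple myeloma cells under basal unstimulated conditions; test concentration not given here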

| SMILES | z-score |
| --- | --- |
| O=C1NC(=O)C2C1C=CC(C(O)c1cc(C(F)(F)F)cc(C(F)(F)F)c1)N2Nc1ccccn1 (stereo not given) | 0.34 |
| C=C(/C(=C/C[C@H](OC(C)=O)c1ccccc1OCCO)c1cnc2ccccc2c1)C(C)C | -3.32 |
| COC(=O)[C@H](Cc1ccccc1)N1CC2=C[C@@H](C3CC3)n3c(=O)n(C)c(=O)n3[C@H]2[C@@H]1[C@@H](O)Cc1ccccc1 | 0.378 |
| CC(=O)n1cc(C(O)C2C=CC3C(=O)N(c4ccccc4)C(=O)C3N2Nc2ccc([N+](=O)[O-])cc2)c2ccccc21 (stereo not given) | -1.53 |
| CN1C=C(C(=O)OCCS(C)(=O)=O)C(C(=O)OCCS(C)(=O)=O)=CC(c2ccc(CO)cc2)=CC1C1CC1 (stereo not given) | -0.807 |
| COC(=O)[C@]1(CCC(=O)OC(C)(C)C)N=C(c2ccc(OCCCO)cc2)O[C@@H]1c1ccccc1CN=[N+]=[N-] | -3.55 |
| C=CCNC(=O)[C@@H]1[C@H]2C(=O)O[C@H](c3ccccc3)[C@H](c3ccccc3)N2[C@H](c2ccc(OCCO)cc2)[C@@]12C(=O)Nc1ccc(C#CCC(C(=O)OC)C(=O)OC)cc12 | -3.45 |
| COC(=O)C(CC#Cc1ccc2c(c1)[C@]1(C(=O)N2)[C@H](c2ccc(OCCO)cc2)N2[C@H](c3ccccc3)[C@H](c3ccccc3)OC(=O)[C@H]2[C@@H]1C(=O)N1CCc2cc(OC)c(OC)cc2C1)C(=O)OC | -0.952 |
| NC(=O)N1C(=O)C2C(C1=O)C1C=C(c3ccc(CO)cc3)C2C(c2cccs2)N1Cc1cccc(OC(F)(F)F)c1 (stereo not given) | -2.08 |
| C=CCC(OC(C)=O)[C@@H]1[C@@H](N(Cc2ccc(-c3ccccc3)cc2)C(=O)c2cccc3ccccc23)c2cc(OCCCO)ccc2N1C(=O)c1ccc(-c2ccccc2)cc1 (stereo not given in full) | 0.139 |
